Source: PubChem BioAssay
Hits are enriched below; roughly 4.1% of the tested compounds scored in any of these assays.
LMP1 NFkB inh: reduces LMP1-driven NF-kappaB luciferase signal. LMP1-induced NF-kappaB luciferase reporter cells, luminescence. inhibition, % at 12.5 µM. 0.69% of 350,000 active; in the data active = inhibition above about 41%; inconclusive = no clear call, values can overlap the other calls;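 also: 0% = neutral control wells and 100% = reference inhibitor control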
TROY signal inh: inhibitors of TROY-dependent NF-kB signaling. Q293 LMP1-TROYcd NF-kB luciferase reporter, 4 h. 0.98% of 360,000 active. AID 1347056. inhibition, % at 10 µM;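 active = compounds whose plate-normalised and pattern-corrected inhibition of the luciferase reporter signal at the single screening dose is 50% or more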
TRPM1 prom inh: reduces MITF-dependent TRPM1 promoter luciferase signal; inhibition, % at 12.5 µM; SK-MEL-5 TRPM1 promoter luciferase, 24 h; 0.83% of 330,000 active; AID 488899;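 active = mean inhibition across replicates of 60% or more, whatever share of single replicates reaches that level; inconclusive = some that reach 60%, reason not given; inactive = mean inhibition across replicates below 60%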
Shn3 3UTR inh: reduces Shn3 3'UTR luciferase signal in osteoblasts | inhibition, % at 12.5 µM | 0.52% of 360,000 active | Clone20 osteoblast Shn3 3'UTR firefly luciferase, 24 h;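 active = mean inhibition of at least 75% with every replicate also reaching 75%; inconclusive = mean inhibition at least 75% but some replicate below; inactive = mean inhibition below 75%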;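 also: 0% = median of neutral control wells and 100% = pilot-screen positive control compound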
TWEAK Fn14 block: inhibitors of TWEAK-Fn14 interaction signaling. inhibition, % at 10 µM. AID 1159606. TWEAK-stimulated Fn14 reporter cells, luciferase luminescence, 8 h. 2% of 360,000 active; in the data active = inhibition above about 50%
Peg3 promoter: inhibitors of Peg3 promoter; HeLa PEG-Prom luciferase reporter, luminescence, overnight; inhibition, % at 20 µM; 1.7% of 360,000 active; AID 588405;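 active = inhibition of at least 50% at 20 µM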
* hit, by the source's call; u = inconclusive; x = no result shown.

SMILES | LMP1 NFkB inh | TROY signal inh | TRPM1 prom inh | Shn3 3UTR inh | TWEAK Fn14 block | Peg3 promoter
CC(=O)Oc1ccc(/C=C2/Oc3ccccc3C2=O)cc1 | -2 | -67 | -74 | -49 | -12 | -90
Nc1c(C(=O)N2CCOCC2)sc2nc3c(cc12)CCCC3 | 56* | 29 | 55 | 47 | 0 | 36
CCOc1ccc(CN(C)CC(=O)Nc2cc(C)c(C)cc2[N+](=O)[O-])cc1 | 1 | 67* | 4 | -15 | 44 | -119
N=c1oc2ccccc2cc1C(=O)Nc1cccc(F)c1 | -25 | -11 | 3 | -5 | 50 | -258
CC(C)(C)c1ccc2c(c1)C(=O)c1ccccc1C2=O | -40 | 52* | 11 | 15 | 41 | -196
COc1cc2ccnc(C=O)c2cc1OC | 11 | 2 | x | 6 | 56* | 28
CSc1cnc2c(=O)n(C)c(=O)[nH]c2n1 | 6 | -7 | 19 | -13 | 21 | -72
COc1ccc2nc(NC(=O)c3cccc(OCc4c(C)noc4C)c3)sc2c1 | -14 | 35 | 9 | -15 | 52* | -90
COc1ccc(/C=N/NC(=O)c2cccnc2)cc1COc1ccc([N+](=O)[O-])c(C)c1 | -5 | 55* | 8 | 8 | 23 | 14
COc1ccc(OC)c(NC(=O)c2cccc(N3C(=O)C4C5C=CC(C6CC56)C4C3=O)c2)c1 (stereo not drawn) | 1 | 25 | 26 | 66 | 53* | 30
CC1CN(S(=O)(=O)c2ccc(NC(=O)c3cc(-c4ccccc4O)n[nH]3)cc2)CC(C)O1 (stereo not drawn) | 20 | 62* | 8 | 43 | 37 | 28
O=C(COC(=O)CNC(=O)c1ccccc1)Nc1nnc(-c2ccccc2)o1 | -4 | 6 | -7 | 0 | 2 | 11
Cc1cc(SCC(=O)OC/C(O)=C(\C#N)c2nc3ccccc3[nH]2)c(C)cc1Br | -2 | 13 | 32 | -2 | 6 | 51*
N#Cc1cc(N2CCCCC2)c([N+](=O)[O-])cc1C#N | -3 | 9 | -2 | 6 | -1 | 8
Fc1ccccc1CSCc1nc2ccccc2[nH]1 | -27 | -45 | -88 | -121 | -19 | -282
CCCCN1C=CC(=C2C(=O)c3ccccc3C2=O)C=C1 | 75* | 85* | 96* | 91* | 99* | 110*
Cc1ccc(-n2nc3ccc(N)cc3n2)cc1 | -12 | -48 | 7 | 18 | -33 | -127
Cc1nc(C)c(C(=O)OCC(=O)NCCc2ccc(F)cc2)s1 | -2 | -13 | 4 | -1 | 10 | 5
CC(=O)c1cc2c(cc1NC(=O)c1ccc(C)cc1)OCCO2 | -27 | -61 | -12 | -32 | -12 | -48
CN(C)c1ccc(-c2noc(-c3ccccc3O)n2)cc1 | 3 | 27 | 3 | 32 | 76* | -99
O=C(C(=O)c1cc(Br)ccc1O)c1cc(Br)ccc1O | 0 | 66* | 13 | 13 | 34 | 21
Cc1cc(/C=C2\SC(=S)N(Cc3ccco3)C2=O)c(C)n1-c1ccccc1 | 0 | 4 | -21 | -50 | 62* | -165
Cc1cc2ncc(-c3ccccc3)nc2cc1C | -12 | -19 | -31 | -45 | 40 | -255
CCOC(=O)c1cc(-c2ccccc2C)nn1Cc1cc(C)no1 | 58* | -69 | -68 | -61 | -53 | -165
CCN(Cc1nc2ccccc2c(=O)[nH]1)C(=O)COc1ccccc1Cc1ccccc1 | -7 | 8 | 7 | 17 | 22 | 30
SMILES | LMP1 NFkB inh | TROY signal inh | TRPM1 prom inh | Shn3 3UTR inh | TWEAK Fn14 block | Peg3 promoter
CCOCCCn1c(SCc2nc3ccccc3s2)nc2ccccc2c1=O | 28 | 53* | 5 | 14 | 73* | -290
COc1ccc(C(C(=O)NC(C)(C)C)N(C(=O)CNC(=O)c2cccs2)c2cccnc2)cc1OC (stereo not drawn) | 7 | -9 | -11 | 8 | -3 | 9
Clc1cccc(CN2CCc3c([nH]c4ccccc34)C2)c1 | 12 | 2 | 9 | 1 | 13 | 60*
COc1ccc(S(=O)(=O)NC(C)C(=O)NCc2ccccn2)cc1OC (stereo not drawn) | -5 | -20 | -2 | -9 | 4 | 3
O=[N+]([O-])c1ccc(S(=O)Cc2ccccc2)c([N+](=O)[O-])c1 (stereo not drawn) | 29 | 74* | 97* | 95* | 42 | 96*
O=[N+]([O-])c1cccc(C=NNc2ccc3ccccc3n2)c1O | 12 | 75* | 79* | 72 | 97* | 18
CCN1CCN(C(CNS(=O)(=O)c2ccc(Br)cc2)c2cccnc2)CC1 (stereo not drawn) | -2 | -7 | 2 | 0 | -1 | 9
Cc1cc(OCC(=O)Nc2ccncc2)ccc1Br | 7 | x | -1 | 55 | 88* | -33
O=C(COC(=O)c1ccc2c(c1)OCCO2)NCCC1=CCCCC1 | -7 | 37 | -4 | -4 | 96* | -33
COc1cccc(C(NC(C)=O)c2nc(-c3cccnc3)cs2)c1 (stereo not drawn) | x | -11 | x | -24 | -2 | -5
CCNC(=S)N(Cc1ccco1)Cc1cc2cc(OCC)ccc2[nH]c1=O | -4 | -6 | 10 | -3 | 13 | 7
O=C(Nc1nc2ccc(F)cc2s1)C1CC(=O)N(c2ccc3c(c2)OCCO3)C1 (stereo not drawn) | 0 | -12 | 9 | 7 | 55* | -25
COc1cc(OC)c2c(-c3ccccc3)cc(=O)oc2c1C(CCN1CCCC1)c1ccc2c(c1)OCO2 (stereo not drawn) | -8 | -5 | 35 | -15 | -24 | 91*
CN(C)C(=O)COc1ccc2c(-c3ccccc3)cc(=O)oc2c1 | -6 | 10 | 9 | -6 | -5 | 4
C[C@]12c3[nH]c4ccccc4c3CCN1C(=O)C(CC(=O)NCCN1CCOCC1)C[C@@H]2C(=O)N1CCOCC1 (stereo partly drawn) | 6 | 2 | 6 | -16 | 3 | 0
O=C(C#Cc1ccccc1)c1ccc([N+](=O)[O-])cc1 | 26 | 36 | 69* | 95* | 8 | 108*
COc1ccc(C(=O)COC(=O)CNC(=O)c2ccccc2)cc1F | 3 | -19 | -3 | 4 | -2 | -9
Cc1cc(C)c2c(NC(=O)CCl)nn(C)c2n1 | -31 | 5 | 4 | -13 | 10 | 52*
